TDP1 cell noCPT – qHTS for Inhibitors of human tyrosyl-DNA phosphodiesterase 1 (TDP1): qHTS in cells in absence of CPT; DT40 Tdp1-/- hTDP1 cells, no CPT, ATP luminescence, 48 h; Potency, µM (top dose mostly 46.2 µM), without a hit: at the highest dose activity change, negative = growth inhibition, most hits filed as inhibitors; actives 15% (n = 420,000); AID 686978, 2013; further: potency means the concentration at half of the fitted maximal effect; on the % scale 0 is the no-effect control and ±100 the full control effect; nearly all actives have a fitted effect of over 55% in size
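Luminescent ATP content (CellTiter-Glo) served as the growth readout. Knockout chicken DT40 cells expressing human TDP1 were exposed to compounds without camptothecin for a minimum 48 hr at 37 °C.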
MCF10A rerep – A quantitative high throughput screen for small molecules that induce DNA re-replication in MCF 10a normal breast cells; MCF 10A DNA re-replication, Hoechst nuclear intensity, 48 h; Potency, µM (titrated, usually from 46.1 µM), for the others: at the top dose activity, positive = re-replication, hits mostly activators; actives 2.9% (n = 350,000); further: potency means the concentration at half of the fitted maximal effect; % of control where 0% means no effect; nearly all actives have a fitted effect of over 50% in size
BCR signal inh – qHTS Assay to Find Inhibitors of Chronic Active B-Cell Receptor Signaling | ABC-DLBCL IkBa-CBG/CBR reporter, luminescence ratio, 4 h | Potency, µM (titrated, usually from 46.1 µM), for the others: at the highest dose activity change, negative = inhibition, most hits filed as inhibitors | actives 0.05% (n = 340,000) | AID 493014, 2011; active means well fitted inhibition curve with a large enough effect in the signal ratio, with a control signal flat, not every such curve was filed as active; inconclusive means small, poorly fitted or top-dose-only effect, or effect the other way, or a change in a side signal; the % refers to the signal ratio;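 further: potency means the concentration at half of the fitted maximal effect; plate controls were basal doxycycline-induced cells for no effect and cells given 10 µM MG132 for full effect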
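Compounds up to 46 uM were incubated four hours with TMD8 cells whose green CBG68 luciferase is fused to IkappaBalpha; red CBR luminescence normalised the signal, and concentration-effect curves were fitted to fusion, red and ratio data.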
SW480 rereplic – A quantitative high throughput screen for small molecules that induce DNA re-replication in SW480 colon adenocarcinoma cells. SW480 DNA re-replication, Hoechst DNA content imaging, 48 h. Potency, µM (top dose mostly 46.1 µM), for the others: at the top dose re-replication activation, most hits filed as activators. actives 1.8% (n = 340,000). AID 624297, 2012; further: potency means the concentration at half of the fitted maximal effect; % of control where 0% means no effect; nearly all actives have a fitted effect of over 55% in size
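Hoechst fluorescence of nuclei (405 nm excitation, 500-530 nm emission) measured by plate-scanning imager after 48 hr compound exposure at 37 C; re-replication scored as increased number of nuclei with elevated intensity.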
IL1B secr inh – qHTS for Inhibitors of Inflammasome Signaling: IL-1-beta AlphaLISA Primary Screen. THP-1 LPS/ATP IL-1B secretion, AlphaLISA, 16 h; hits give low values. activity change, % at 57.5 µM. actives 4.7% (n = 360,000). AID 743279, 2014; in the data active means activity change below about -50%; inconclusive means mostly about -30% to -49%; further: on the % scale 0 is the no-effect control and ±100 the full control effect
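THP-1 cells pretreated 1 hr with compounds (up to 57.5 uM final), then stimulated with LPS (250 ng/mL final) plus ATP (1.25 mM final); secreted IL-1B measured by AlphaLISA after 16 hr, decreased signal indicating inhibition.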
DT40 TDP1 CPT – qHTS for Inhibitors of human tyrosyl-DNA phosphodiesterase 1 (TDP1): qHTS in cells in presence of CPT; chicken DT40 Tdp1-/-;hTDP1 cells + 20 nM CPT, ATP luminescence, 48 h; AID 686979, 2013; actives 12% (n = 420,000); Potency, µM (doses to about 46.2 µM), inactives show at the top dose activity change, negative = growth inhibition, hits mostly inhibitors; further: potency means the concentration at half of the fitted maximal effect; on the % scale 0 is the no-effect control and ±100 the full control effect; nearly all actives have a fitted effect of over 55% in size
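Chicken DT40 Tdp1-/- cells complemented with human TDP1, 400 cells/well, exposed to compounds plus 20 nM camptothecin for at least 48 h at 37 C; viability read as ATP content by CellTiter-Glo luminescence.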
* = called active by the depositor; ? = inconclusive; · = no result given; [ ] = dose if it differs, or a comment. The list is not random: actives were taken first. Their share in the collection is about 19%. Unless noted, the call rests on the fitted dose curve; in most records, active means well fitted curve in the direction sought with a large enough effect; inconclusive means small, poorly fitted or top-dose-only effect, or another doubt; inactive means no such curve, though single readings can be large; an effect the other way counts as inactive or inconclusive.

SMILES	TDP1 cell noCPT	MCF10A rerep	BCR signal inh	SW480 rereplic	IL1B secr inh	DT40 TDP1 CPT
Cc1ccc(OC(=O)CSc2nnc(-c3ccc4c(c3)OCO4)o2)c(C)c1	1%	·	·	·	·	3%
C[C@H]1CN=C(N(C)C)N1CCCC1CCCC1	12µM*	-2%	-1%	3%[9.22 µM]	?	16µM*
Cc1[nH]c2ccccc2c1CN1CCC(Cc2ccccc2)CC1	2.6µM*	21%	?	?	-85*	2.6µM*
Cc1cc(S(=O)(=O)N2CCOCC2)ccc1OCC(=O)NCCN1CCOCC1	3%	-5%	1%	-6%	13	6%
COc1cc(/C=N/NC(=O)c2cccc3ccccc23)cc(OC)c1O	?	12%	-10%	-6%	25	4.6µM*
Cc1ccccc1-c1cncnc1NCc1cccnc1	-22%	·	·	·	·	17%
COc1ccc2c(c1)c(C(=O)N1CCN(C)CC1)c(C)n2-c1ccccc1	-10%	0%	2%	-4%	8	-15%
Cc1cc(C)c2c(=O)cc(C(=O)Nc3sc4c(c3C(=O)NCC3CCCO3)CCCC4)oc2c1 (centres undefined)	-1%	·	·	·	·	-1%
COc1ccc(NS(=O)(=O)c2cccc(C(=O)O)c2)cc1S(=O)(=O)N1CCCCC1	-16%	2%	1%	-15%	0	17%
Cc1c(C(=O)OC2CCCC2)[nH]c2c1C(=O)CC(c1ccc(C(C)(C)C)cc1)C2 (centres undefined)	?	·	·	·	·	18µM*
CCN1C(=O)[C@H]2[C@@H](c3ccc(C(F)(F)F)cc3)N[C@]3(CCCN(Cc4ccc(Cl)cc4)C3=O)[C@H]2C1=O	18µM*	·	·	·	-13	18µM*
Cc1ccc(-n2nc3c(N4CCC(C(=O)NCCc5ccco5)CC4)nnc(C)c3c2C)cc1	?	-5%	-9%	8%	-18	21µM*
CCOc1ccc(C(Nc2cccnc2)c2cc(Cl)c3cccnc3c2O)cc1 (centres undefined)	15µM*	?	?	?	0	?
CCN(C(=O)c1cc2c(C)nc3ccccc3c2o1)c1cc(Cl)ccc1OC	4.6µM*	?	?	?	-7	5.2µM*
O=C(Cc1cccc2ccccc12)NCC(=O)N1CCN(CC(=O)Nc2ccc(F)cc2)CC1	18µM*	·	·	·	15	?
CCOC(=O)C1CCN(c2ncnc3c2nnn3C)CC1	-14%	·	-20%	·	·	-9%
Cc1ccc2nc(Cl)c3cc(C(=O)N(C)C4CCCCC4)sc3c2c1	-17%	·	·	·	·	-16%
O=C1NC(c2ccccc2O)Nc2ccccc21 (centres undefined)	-17%	2%	?	-1%	21	-19%
CCOC(=O)c1cnc(-n2nc(C)cc2C)nc1NCCc1ccccc1	5.2µM*	?	?	14%	18	6.5µM*
Cc1cc(F)ccc1-c1cc(C(=O)NCc2cccs2)[nH]n1	?	·	·	·	-29	-37%
Cc1ccc(NC(=O)N2CCN(c3nnc(C)c4c(C)n(-c5ccc(Cl)cc5)nc34)CC2)c(C)c1	-17%	·	·	·	·	1%

High-throughput results from PubChem BioAssay.
